Only some compounds are listed: those with a hit (about 19% of all), similar ones and a draw of the others.
HT1080 IDH1KD tx: toxicity to HT-1080 IDH1 knockdown cells (counter line) | Potency, µM (series often up to 46.1 µM), without a hit: at the top dose activity, negative = toxicity, most hits filed as cytotoxic | HT-1080 IDH1 knockdown viability, ATP luminescence, 48 h | actives 2% (n = 360,000);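 also: potency is read from the fitted curve at half-maximal effect; 0% = DMSO wells and -100% = cell-free medium wells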
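% activity derives from luminescence (CellTiter-Glo), normalised to DMSO and no-cell wells. HT-1080-IDH1KD cells, 750/well, had 48 h compound exposure at 37 °C.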
TDP1 cell CPT: DT40-hTDP1 cell growth loss with CPT; Potency, µM (titrated, usually from 46.2 µM), inactives show top-dose activity change, negative = growth inhibition, most hits filed as inhibitors; chicken DT40 Tdp1-/-;hTDP1 cells + 20 nM CPT, ATP luminescence, 48 h; actives 12% (n = 420,000); also: potency is read from the fitted curve at half-maximal effect; nearly all actives have a fitted effect of over 55% in size
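Chicken DT40 Tdp1-/- cells complemented with human TDP1, 400 cells/well, exposed to compounds plus 20 nM camptothecin for at least 48 h at 37 C; viability read as ATP content by CellTiter-Glo luminescence.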
HT1080-NT tox: kills 2HG-producing HT-1080-NT fibrosarcoma cells | HT-1080-NT fibrosarcoma viability, CellTiter-Glo ATP luminescence, 48 h | Potency, µM (highest dose often 46.1 µM), for the others: top-dose activity, negative = less viability, actives largely listed as cytotoxic | actives 1.6% (n = 360,000) | AID 686970;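 also: NT is the 2HG producing partner of a matched IDH1 knockdown line; potency is read from the fitted curve at half-maximal effect; 0% = DMSO-treated cells and -100% = media-only wells without cells; nearly all actives have a fitted effect of over 55% in size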
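Compounds were tested in concentration-response format on HT-1080-NT cells for 48 hours at 37 degrees C. Cell viability came from CellTiter-Glo luminescence; curves were classified by r2, response magnitude and activity.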
ELG1 repair inh: inhibitors of ELG1-dependent DNA repair in HEK293T cells; HEK293T ELG1-luciferase reporter, luminescence, 16 h; DNA damage induced by 5-fluorouridine; Potency, µM (titrated, usually from 46.1 µM), for inactives: top-dose activity change, negative = inhibition, hits mostly inhibitors; actives 2.3% (n = 330,000); also: potency is read from the fitted curve at half-maximal effect; nearly all actives have a fitted effect of over 55% in size
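HEK293T cells expressing luciferase-tagged ELG1 (2,000/well) received 5-Fluorouridine plus compound or DMSO for 16 hr at 37 °C. Luciferase was read by ONE-Glo luminescence after 30 min at room temperature.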
IL-1B inflam inh: inflammasome signaling inhibition, IL-1 beta readout; AID 743279; actives 4.7% (n = 360,000); activity change, % at 57.5 µM; THP-1 LPS/ATP IL-1B secretion, AlphaLISA, 16 h; hits give low values; in the data active = activity change below about -50%; inconclusive = mostly about -30% to -49%
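Secreted IL-1B measured by AlphaLISA bead assay after 16 h compound exposure of THP-1 cells; compounds (final up to 57.5 uM) added 1 h before LPS (250 ng/mL) and ATP (1.25 mM) stimulation; lower signal means less secretion.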
DT40 TDP1 no CPT: qHTS for Inhibitors of human tyrosyl-DNA phosphodiesterase 1 (TDP1): qHTS in cells in absence of CPT; DT40 Tdp1-/- hTDP1 cells, no CPT, ATP luminescence, 48 h; Potency, µM (titrated, usually from 46.2 µM), inactives show at the top dose activity change, negative = growth inhibition, hits mostly inhibitors; actives 15% (n = 420,000); AID 686978, 2013; also: potency is read from the fitted curve at half-maximal effect; nearly all actives have a fitted effect of over 55% in size
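Compound effects on proliferation are scored in DT40 Tdp1-/-;hTDP1 cells in the absence of CPT. ATP levels (CellTiter-Glo luminescence) are recorded after a ≥48 hr, 37 °C incubation.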
Starred values were filed as active, the others as inactive; ? = inconclusive; / = no result given; ! = not active in a repeat; [ ] = dose if it differs, or a comment. Unless noted, calls follow the shape of the dose curve; as a rule, active = well fitted curve in the direction sought with a large enough effect; inconclusive = small, poorly fitted or top-dose-only effect, or another doubt; inactive = no such curve, though single readings can be large; an effect the other way counts as inactive or inconclusive. Unless noted, % is scaled to controls: 0 for no effect and ±100 for the full control effect.

SMILES | HT1080 IDH1KD tx | TDP1 cell CPT | HT1080-NT tox | ELG1 repair inh | IL-1B inflam inh | DT40 TDP1 no CPT
CC(C)CN1C(=S)SC(C)(C)C1n1oc(=O)n(-c2ccc(Cl)cc2)c1=O (configuration not stated) | ? | ? | ? | ? | -26 | -27%
O=C(Oc1ccc2ccc(OC(=O)N3CCCCCC3)cc2c1)N1CCCCCC1 | 2% | 12µM* | 4% | ? | 22 | 21µM*
CN1CCN(c2ccc([N+](=O)[O-])c3no[n+]([O-])c23)CC1 | 4.6µM* | 0.18µM* | 2.9µM* | 3.3µM* | -101* | 0.16µM*
COc1ccccc1N1CCN(Cc2cc(C)c(C)cc2O)CC1 | -9% | 23µM* | -11% | ? | -20 | 21µM*
O=C(Cc1ccc(Cl)c(Cl)c1)N1CCCCC1CN1CCCC1 (configuration not stated) | / | -36% | / | / | / | -16%
COC(=O)C1=C(c2ccc(Cl)c(C(F)(F)F)c2)C[C@@H]2CC[C@H]1N2C(=O)NCCOc1ccccc1 | -14% | ? | ? | ? | -81* | 16µM*
O=C(CCNC(=O)N1C[C@H]2C[C@@H](C1)c1cccc(=O)n1C2)Nc1ccc(F)cc1 | -8% | -15% | 0% | 14% | 20 | 3%
C/C(=N\N1CCCCCC1)c1c(O)n(-c2ccccc2C)c(=O)[nH]c1=O | 2% | -66% | 1% | -2% | 4 | 0.13µM*
CN(C)CCc1c[nH]c2cccc(OP(=O)(O)O)c12 | / | 10%[92.5 µM] | / | / | / | 3%[92.5 µM]
CCCC/C(C)=C/[C@@H](NP(=O)(c1ccccc1)c1ccccc1)c1ccccc1 | ? | ? | ? | 19% | -23 | 16µM*
CC(=O)O[C@H]1C[C@H](O[C@H]2[C@@H](O)C[C@H](O[C@H]3[C@@H](O)C[C@H](OC4CC[C@@]5(C)[C@H](CC[C@@H]6[C@@H]5CC[C@]5(C)[C@@H](C7=CC(=O)OC7)CC[C@]65O)C4)O[C@@H]3C)O[C@@H]2C)O[C@H](C)[C@H]1O[C@@H]1O[C@H](CO)[C@@H](O)[C@H](O)[C@H]1O (some centres not stated) | / | 0.34µM* | / | / | / | 0.3µM*
c1cnc(N2CC[C@@]3(CCCNC3)C2)nc1 | / | ? | / | / | / | -25%
C=CCn1nc(C(=O)N2CCOCC2)cc1-c1sc(NC(=O)c2ccccc2)nc1C | -4% | 15µM* | -6% | / | 63 | 10µM*
Cc1ccccc1OCC(=O)N1CCN(CCc2ccccn2)CC1 | / | 3% | / | / | / | -2%
COc1ccc(/C=C2\SC(=O)N(CCn3cnnn3)C2=O)cc1 | 12% | -2% | 6% | ? | -12 | -9%
Cc1ccc(/C=C2/C(=O)NC(=O)N(CC3CCCO3)C2=O)s1 (configuration not stated) | 8% | -27% | 3% | ? | 2 | ?
O=C1NC(=O)C(=Cc2cn(CCOc3ccc4c(c3)OCO4)c3ccccc23)C(=O)N1 | -8%[9.24 µM] | ? | -3% | ? | -10 | 21µM*
COc1ccc(C(=O)Nc2ccc(-c3nc4ccccc4s3)cc2C)cc1Cl | / | ? | / | / | / | -29%
Nc1c(C(=O)Nc2ccc(OC(F)(F)F)cc2)sc2nc3c(cc12)N1CCC3CC1 | / | 16µM* | / | / | / | 18µM*
CC1CCCN(CCCNC(=O)c2ccc3c(c2)N(Cc2cccc(Cl)c2)C(=O)c2ccccc2S3=O)C1 (configuration not stated) | ? | ? | -25% | / | ? | ?
O=S(=O)(c1ccc(Nc2ccc(-c3ccc4c(c3)OCCO4)nn2)cc1)N1CCCC1 | ? | ? | 16µM* | ? | 0 | ?
Cc1sc2ncnc(N3CCN(S(=O)(=O)c4ccc(Br)cc4)CC3)c2c1C | 10% | 13µM* | -4% | / | -12 | 12µM*
COc1cc([N+](=O)[O-])c2nc(C)ccc2c1[N+](=O)[O-] | ? | 9.2µM* | ? | / | -3 | 10µM*
Cc1nc2cc(OC(=O)N(C)Cc3cccc(-c4ccncc4)c3)ccc2s1 | ? | ? | ? | / | ? | 18µM*
O=C(CN1CC(c2ccccc2)CC1=O)Nc1cccc(F)c1 (configuration not stated) | -2% | 3% | 14% | 1% | ? | -6%
SMILES | HT1080 IDH1KD tx | TDP1 cell CPT | HT1080-NT tox | ELG1 repair inh | IL-1B inflam inh | DT40 TDP1 no CPT
COc1ccc(Cc2nccc3cc(OC)c(OC)cc23)cc1OC | ? | 8.2µM* | ? | -12% | -9 | 5.8µM*
O=C(CCc1nnc2ccc(NCc3ccccc3Cl)nn12)N1CCC2(CC1)OCCO2 | -3% | 0% | 0% | 0% | -28 | -3%
CC(=NCc1ccco1)c1c(C)[nH]n(-c2nc3ccccc3s2)c1=O | ? | -30% | ? | ? | -12 | ?
CC(=O)C1(c2ccccc2)CCN(C(=O)C2CCC(=O)N(CCc3cccc(F)c3)C2)CC1 (configuration not stated) | 2% | -68% | 1% | -12% | 9 | 23µM*
Cc1ccc(-c2nc(CN3C(=O)CN=C(c4ccccc4Cl)c4cc(Cl)ccc43)c(C)o2)cc1 | / | 16µM* | / | / | / | 15µM*
C=CC[N+]1(C)CC[C@]23c4c5ccc(O)c4O[C@H]2C(=O)CC[C@@]3(O)[C@H]1C5 (some centres not stated) | 6% | 12% | 5% | -6% | 3 | 0%
CN(C)CC/C=C1\c2ccccc2Sc2ccc(Cl)cc21 | ? | 24µM* | 21µM* | 2% | -57* | 21µM*
COc1ccc(C2SCC(=O)Nc3c2c(=O)[nH]n3C2CCCCCC2)cc1OC (configuration not stated) | -17% | -27% | -11% | ? | -4 | ?
CN(C)C(=O)Oc1c(Cl)cc(Cl)c2cccnc12 | 6% | 1% | -1% | 2% | 20 | -3%
N#CC[N+]1(CCCNP2(=O)C=C(c3ccccc3)OC(c3ccccc3)=C2)CCOCC1 | -1% | 2% | 1% | -13% | -13 | 1%
CCON=O | / | 0.094µM* | / | / | / | ?
COC(=O)C1=C(c2c(C)noc2C)C[C@@H]2CC[C@H]1N2C(=O)NCCOc1ccccc1 | 13% | 10% | 7% | 20% | 15 | -9%

Bioassay records (PubChem)
